This is part of a sample that, as a whole, favours compounds with a hit. Of some 83,000 tested, about 20% had one in any assay.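 Plates (96-well) were seeded with cells, treated with compound at one concentration, and incubated for 48 hours before percent growth was determined.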 Unmarked numbers belong to inactive results. The source made the active and inactive calls. Rule for the calls: active = growth percent below 10; inactive = the rest.
Experiments:
Assay in all cases: NCI-60 one-dose screen, 48 h (100 = growth as untreated, 0 = no growth, -100 = all killed)
Conditions in all cases: 10 µM unless noted
SK-MEL-2 melanoma = system: SK-MEL-2 melanoma
EKVX NSCLC = system: EKVX NSCLC
SN12C renal = system: SN12C renal
UO-31 renal = system: UO-31 renal
TK-10 renal = system: TK-10 renal
ACHN renal = system: ACHN renal
CAKI-1 renal = system: CAKI-1 renal
A498 renal = system: A498 renal
MOLT-4 leukemia = system: MOLT-4 leukemia

Compound	growth (SK-MEL-2 melanoma)	growth (EKVX NSCLC)	growth (SN12C renal)	growth (UO-31 renal)	growth (TK-10 renal)	growth (ACHN renal)	growth (CAKI-1 renal)	growth (A498 renal)	growth (MOLT-4 leukemia)
O=c1c2c3c(sc2nc(N/N=C/c2ccc(Br)cc2)n1Cc1ccccc1)CCCC3	102%	74.1%	78.3%	62.3%	85.5%	87.1%	62%	78.4%	40.8%
COc1ccc(-c2nc3c(N)c(CO)c(C)nc3o2)cc1	105%	95.7%	106%	88.7%	85%	112%	97%	-10.8% (active)	96.3%
CC1SC(c2ccc(OCc3ccccc3)cc2)N(NC(=O)C(O)(c2ccccc2)c2ccccc2)C1=O (stereo not drawn)	74.4%	47%	85.6%	54.6%	58.6%	55.3%	44.3%	55.8%	28.7%
Cc1ccc(N(C(=O)CCc2c[nH]c3ccccc23)[C@H](C(=O)Nc2ccc(Cl)cc2)c2cccc([N+](=O)[O-])c2)cc1	105%	93%	87.2%	47.4%	116%	61%	80.5%	58.6%	70.8%
COc1ccc(-c2nc(SC(C)C)nc(NNC(N)=S)c2C#N)cc1	48.7%	65.7%	55.1%	64.3%	72.9%	72.1%	42.3%	50.2%	32.1%
N/C(=N\c1nc2ccccc2s1)NC(=O)Nc1cccc(Cl)c1	28.9%	49.7%	40.9%	46.8%	69.2%	44.7%	23.9%	10.7%	31.1%
COc1cc(/C=C/C(=O)c2ccc(Nc3nc(Nc4ccc(F)cc4)nc(Nc4ccc(Cl)cc4)n3)cc2)cc(OC)c1OC	62.6%	74.1%	70.1%	42.4%	73.9%	78.1%	124%	79.8%	0.996% (active)
O=C(O)c1ccc2c(c1)CCC2	95.8%	117%	103%	94.4%	107%	104%	101%	139%	91.1%
Oc1c(CN2CCCC2)cc(COCc2ccc(Br)cc2)c2cccnc12	-18% (active)	27.5%	12%	-13.9% (active)	7.24% (active)	0.47% (active)	1.4% (active)	-1.12% (active)	-8.18% (active)
CCOC(=O)/C=C/c1cc2cc(-c3csc4ccccc34)ccc2[nH]1	101%	72.7%	91.8%	36.2%	121%	90.8%	69.4%	89.8%	12.2%
Cc1ccc(-n2c(-c3ccccc3)c(-c3ccccc3)c3c(SCC(=O)n4[nH]c(N)cc4=O)ncnc32)cc1	108%	87.2%	99.2%	71.9%	104%	91.2%	88.4%	114%	87.3%
CN1CCN(C(=O)c2c3c(n4ccccc24)C(=O)c2ncccc2C3=O)CC1	80%	91.5%	45%	35.2%	89.3%	32%	35.7%	51.5%	103%
NS(=O)(=O)c1cnccc1Sc1ccncc1S(N)(=O)=O	119%	96.9%	100%	80%	99.6%	106%	98.2%	104%	86.3%
O=C1CCc2c(sc3[nH]c(=S)n(-c4ccc(OC(F)(F)F)cc4)c(=O)c23)C1	58.5%	56.7%	31.4%	44.4%	104%	80.3%	83.6%	107%	47.3%
Cc1cc(=O)oc2c1ccc1oc(C#N)c(C)c12	115%	93.7%	101%	94.7%	89.2%	103%	106%	75.1%	102%
O=c1c2c3c(sc2n2c(-c4cc(-c5ccccc5)nn4-c4ccccc4)nnc2n1Cc1ccccc1)CCCC3	102%	101%	98%	36.7%	126%	106%	20.9%	141%	19.1%
CCSC1=NC2C(N(CC)C(=O)N2CC)N1/N=C/C=C/c1ccccc1[N+](=O)[O-] (stereo not drawn)	50.3%	46.5%	19.8%	34.6%	70.6%	25.1%	19.5%	-5.18% (active)	15.1%
CC/C=C1/C(=O)C=C[C@@H]1C/C=C\CCCC(=O)O	87%	101%	79.9%	103%	105%	85.5%	84.9%	104%	9.64% (active)
CC1(c2ccccc2)NC(=O)N(NC(=O)CSc2nc(-c3cccs3)nc3ccccc23)C1=O (stereo not drawn)	89.8%	93%	100%	-6.98% (active)	113%	91.5%	72.3%	71.4%	73.5%
Cc1ccc(-c2c(-c3ccccc3)c(=O)oc3ccc(C)cc23)cc1	134%	96.9%	91.9%	79.9%	118%	90.6%	81.1%	97.9%	76.3%
Cc1cccc(-c2nc(N(C)c3ccc4ncsc4c3)c3ccccc3n2)n1	85.1%	85%	93.6%	77.7%	105%	94.6%	77.5%	78.8%	76.4%
COc1ccc(C2=Nc3c(N)ncnc3NC(c3ccc4c(c3)OCO4)C2)cc1 (stereo not drawn)	57.6%	82.1%	102%	79.4%	107%	83.6%	90%	97.5%	105%
N#CCN1C(=O)C2C3=C(CCCC3)SC2N=C1CN1CCCC1 (stereo not drawn)	83.5%	96%	100%	7.35% (active)	104%	104%	104%	100%	79.9%
CCOC(=O)c1c2c(n3ccc(NC(=O)OC(C)(C)C)cc13)C(=O)c1ncccc1C2=O	9.26% (active)	-39.8% (active)	-31% (active)	-76.4% (active)	6.15% (active)	-41% (active)	-3.67% (active)	-0.0751% (active)	7.38% (active)
Cc1ccc(-c2cc(-c3ccccc3C)[nH]c(=O)c2C#N)s1	110%	96.9%	91.8%	71.7%	92.1%	90.7%	82.9%	77.5%	93.3%
O=c1cc(-c2ccc(Cl)cc2)[nH]c2ccccc12	79.7%	68.3%	96.9%	74.6%	110%	85.6%	73.7%	75.1%	110%
O=C(NC(CSSCC(NC(=O)c1ccccc1)C(=O)O)C(=O)O)c1ccccc1 (stereo not drawn)	97.3%	103%	102%	91.8%	101%	102%	91.6%	86.1%	-1.1% (active)

Source: PubChem BioAssay (NCI)
